Results: PubChem BioAssay (EPA / NIEHS)
Results filed as inconclusive are left out. Activity calls are given as the source filed them. Rule for the calls: active = hit-call score of the fitted dose curve at least 0.9, where 1 is the maximum; inconclusive = response in the unintended direction; inactive = score below 0.9.

Biological target: Peroxisome proliferator-activated receptor gamma (Homo sapiens) (UniProt P37231)
Test: OT_PPARg_PPARgSRC1_0480: Odyssey Thera (OT) 8-hour Protein-Complementation Assay for Peroxisome Proliferator-activated Receptor Gamma / SRC-1 Co-activator (AID 2283387);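 note: nuclear to cytoplasmic split Venus YFP fluorescence ratio reporting PPARg SRC-1 interaction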
Procedure: OT_PPARg_PPARgSRC1_0480 is a cell-based assay that uses HEK293T, a human kidney cell line, with measurements taken at 8 hours after chemical dosing in a 384-well plate.OT_PPARg_PPARgSRC1_0480 is one of one assay component(s) measured or calculated from the OT_PPARg_PPARgSRC1_0480 assay. It is designed to make measurements of protein fragment complementation, a form of binding reporter, as detected with fluorescence intensity signals by Protein-fragment Complementation technology.Data from the assay component OT_PPARg_PPARgSRC1_0480 was analyzed into 1 assay endpoint. This assay endpoint, OT_PPARg_PPARgSRC1_0480, was analyzed in the positive analysis fitting direction relative to DMSO as the negative control and baseline of activity. Using a type of binding reporter, measures of receptor for gain-of-signal activity can be used to understand the binding at the pathway-level as they relate to the gene PPARG. Furthermore, this assay endpoint can be referred to as a primary readout, because the performed assay has only produced 1 assay endpoint. To generalize the intended target to other relatable targets, this assay endpoint is annotated to the nuclear receptor intended target family, where the subfamily is non-steroidal.
The OT PPARg/SRC-1 assay assessed receptor-chemical interactions using a rapidly maturing, intensely fluorescent mutant of YFP known as Venus, rationally dissected into two separate fragments. The fragments were obtained as follows: first, fragments coding for YFP1 and YFP2 (corresponding to amino acid residues 1-158 and 159-239 of the full length YFP, respectively) were generated by oligonucleotide synthesis (Blue Heron Biotechnology), and then PCR mutagenesis was used to generate the mutant fragments IFP1 and IFP2. Fusion constructs were transfected into HEK293T cells with a (Gly4Ser)2 linker between the PPARg/SRC-1 and YFP fragment genes to facilitate complementation when interacting proteins bring fragments into close proximity. The construct is transiently transfected in HEK293T cells 48 hours prior to treatment with test compounds. Cells are seeded into optical quality 384-well poly-D-lysine coated plates in MEM alpha medium (Invitrogen) supplemented with 10 percent FBS (Gemini Bio-Products) 1 percent penicillin and 1 percent streptomycin, and grown in 37C incubator equilibrated to 5 percent CO2. Cells are allowed to adhere for 24 hours prior to treatment with compounds of interest or controls for 8 hours. Cells are fixed in 4 percent formaldehyde and stained with Draq5 (BioStatus) to identify cells and subcellular compartment boundaries prior to signal detection. 8 Images per well were acquired on an Evotec Opera at 2 wavelengths (488 and 635nm), and the ratio of fluorescence in the nucleus relative to fluorescence in the cytoplasm (N/C Ratio) in the 488nm channel was calculated for a minimum of 350 cells per image.

Sequence of Peroxisome proliferator-activated receptor gamma (Homo sapiens) (P37231 whole entry, looked up): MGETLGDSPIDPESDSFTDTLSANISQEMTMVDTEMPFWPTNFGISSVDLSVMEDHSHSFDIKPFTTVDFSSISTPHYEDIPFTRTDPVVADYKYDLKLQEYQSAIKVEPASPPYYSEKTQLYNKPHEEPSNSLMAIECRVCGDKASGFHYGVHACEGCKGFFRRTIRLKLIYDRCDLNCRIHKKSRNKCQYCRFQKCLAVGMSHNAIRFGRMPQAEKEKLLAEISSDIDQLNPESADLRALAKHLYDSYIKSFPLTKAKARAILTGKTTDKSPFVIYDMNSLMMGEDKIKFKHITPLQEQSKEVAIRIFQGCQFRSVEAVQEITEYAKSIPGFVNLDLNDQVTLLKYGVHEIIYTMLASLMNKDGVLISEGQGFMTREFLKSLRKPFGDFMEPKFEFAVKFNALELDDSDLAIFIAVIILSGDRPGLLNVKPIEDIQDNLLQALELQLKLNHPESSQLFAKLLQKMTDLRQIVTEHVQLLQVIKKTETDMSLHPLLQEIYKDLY

SMILES	outcome
CCc1cnc(C2=NC(C)(C(C)C)C(=O)N2)c(C(=O)O)c1 (stereo not given)	inactive
CON=C(C(=O)OC)c1ccccc1CON=C(C)c1cccc(C(F)(F)F)c1	inactive
CC1=NNC(=O)N(/N=C/c2cccnc2)C1	inactive
O=c1ccc(=O)[nH][nH]1	inactive
CC(=NC#N)N(C)Cc1ccc(Cl)nc1	inactive
CCOP(=S)(OCC)Oc1cc(C)nc(C(C)C)n1	inactive
CC(C)=CC1C(C(=O)OCN2C(=O)C3=C(CCCC3)C2=O)C1(C)C (stereo not given)	inactive
CCOP(=S)(OCC)Oc1ccc2c(C)c(Cl)c(=O)oc2c1	inactive
S=C1NCCN1	inactive
O=C(O)c1cc(Oc2ccc(C(F)(F)F)cc2Cl)ccc1[N+](=O)[O-]	inactive
CN(C)[C@@H]1C(=O)C(C(N)=O)=C(O)[C@@]2(O)C(=O)C3=C(O)c4c(O)cccc4[C@@](C)(O)[C@H]3[C@H](O)[C@@H]12	inactive
Cc1cc(C2CC2)nc(Nc2ccccc2)n1	inactive
COP(=O)(OC)OC(Br)C(Cl)(Cl)Br (stereo not given)	inactive
CCOP(=S)(OCC)OC(Cl)C(Cl)(Cl)Cl (stereo not given)	inactive
CCc1cccc(CC)c1N(COC)C(=O)CCl	inactive
CCCSP(=O)(OCC)SCCC	inactive
CCOC(=O)CC(SP(=O)(OC)OC)C(=O)OCC (stereo not given)	inactive
CCC(CC)Nc1c([N+](=O)[O-])cc(C)c(C)c1[N+](=O)[O-]	inactive
CCOP(=O)(NC(C)C)Oc1ccc(SC)c(C)c1 (stereo not given)	inactive
CC[C@H](C)[C@H]1O[C@]2(C=C[C@@H]1C)C[C@@H]1C[C@@H](C/C=C(\C)[C@@H](O[C@H]3C[C@H](OC)[C@@H](O[C@H]4C[C@H](OC)[C@@H](NC)[C@H](C)O4)[C@H](C)O3)[C@@H](C)/C=C/C=C3\CO[C@@H]4[C@H](O)C(C)=C[C@@H](C(=O)O1)[C@]34O)O2	inactive

SMILES	outcome
CCOC(=O)COc1cc(-c2nn(C)c(OC(F)F)c2Cl)c(F)cc1Cl	inactive
COc1cccc(C(=O)NN(C(=O)c2cc(C)cc(C)c2)C(C)(C)C)c1C	inactive
CCNc1nc(Cl)nc(NC(C)(C)C#N)n1	inactive
CN1COCN(Cc2cnc(Cl)s2)C1=N[N+](=O)[O-]	inactive
CCC(=O)Nc1ccc(Cl)c(Cl)c1	inactive
CSC1=N[C@@](C)(c2ccccc2)C(=O)N1Nc1ccccc1	inactive
CC(Oc1cccc(Cl)c1)C(=O)O (stereo not given)	inactive
COP(=O)(OC)C(O)C(Cl)(Cl)Cl (stereo not given)	inactive
C#CCC1=C(C)C(OC(=O)C2C(C=C(C)C)C2(C)C)CC1=O (stereo not given)	inactive
CCOP(=O)(OCC)Oc1cc(C)nc(C(C)C)n1	inactive
CN(C)C(=O)Nc1cccc(C(F)(F)F)c1	inactive
COP(=O)(OC)SCn1c(=O)oc2cc(Cl)cnc21	inactive
CCCCSP(=O)(SCCCC)SCCCC	inactive
C=C(C)[C@H]1Cc2c(ccc3c2O[C@@H]2COc4cc(OC)c(OC)cc4[C@@H]2C3=O)O1	inactive
CCCSP(=O)(OCC)Oc1ccc(Br)cc1Cl (stereo not given)	inactive
COc1cc(OC)nc(Sc2cccc(Cl)c2C(=O)O)n1	inactive
Nc1c(Cl)cc([N+](=O)[O-])cc1Cl	inactive
Cc1ccn2nc(S(=O)(=O)Nc3c(F)cccc3F)nc2n1	inactive
FC(F)C(F)(F)OCC(Cn1cncn1)c1ccc(Cl)cc1Cl (stereo not given)	inactive
C[N+]1(C)CCCCC1	inactive
